“And” between values parts separate entries of the source, which are not always exact repeats. Equal values may be shown once. The source holds several records for some structures; these can differ, active in one and inactive in another. The source made the active and inactive calls. How the source made its calls: active means hit-call score of the fitted dose curve at least 0.9, where 1 is the maximum; inactive means score below 0.9.

Read-out in assay [1]: Interleukin-1 alpha (IL1a), IL1A (gene 3552)
Nature of the assay: BSK_KF3CT_IL1a: BioMAP Diversity Plus: KF3CT Assay for Interleukin-1 alpha (IL1a) Biomarker Activity (AID 2283070). As to conditions: primary human keratinocytes with fibroblasts; actives raise or lower the signal. A digest of the protocol: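 Chemicals were dosed onto co-cultured human keratinocytes and foreskin fibroblasts, IL-1a was quantified by ELISA at 24 h, and activity was fitted in both directions relative to DMSO controls.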

Read-out in assay [2]: TIMP metallopeptidase inhibitor 2 (TIMP2), TIMP2 (gene 7077)
Put plainly: BSK_KF3CT_TIMP2: BioMAP Diversity Plus: KF3CT Assay for TIMP metallopeptidase inhibitor 2 (TIMP2) Biomarker Activity (AID 2283071). To be noted: primary human keratinocytes with fibroblasts; actives raise or lower the signal. A digest of the protocol:
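Cells: human keratinocytes co-cultured with foreskin fibroblasts. Treat with chemical, 24 h. Measure TIMP-2 by ELISA; fit curves bidirectionally vs DMSO baseline.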

Read-out in assay [3]: C-C motif chemokine 2 (Homo sapiens) (UniProt P13500)
Put plainly: BSK_KF3CT_MCP1: BioMAP Diversity Plus: KF3CT Assay for Monocyte Chemoattractant Protein 1 (MCP1/CCL2) Biomarker Activity (AID 2283073). As to conditions: primary human keratinocytes with fibroblasts; actives raise or lower the signal. A digest of the protocol:
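Keratinocytes and foreskin fibroblasts were co-cultured, dosed with chemical, and sampled 24 h later. MCP-1 was quantified by ELISA, and the endpoint was analyzed with bidirectional fitting using DMSO as negative control.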

Read-out in assay [4]: Matrix Metallopeptidase 9 (MMP9), MMP9 (gene 4318)
Put plainly: BSK_KF3CT_MMP9: BioMAP Diversity Plus: KF3CT Assay for Matrix Metallopeptidase 9 (MMP9) Biomarker Activity (AID 2283074).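 On AC50: MMP9 protein level quantified by ELISA in the co-culture.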 To be noted: primary human keratinocytes with fibroblasts; actives raise or lower the signal. The gist of the method: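 Human keratinocyte/foreskin fibroblast co-culture; compound added; 24 h; MMP-9 by ELISA; bidirectional fit vs DMSO baseline.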

Read-out in assay [5]: urokinase plasminogen activator (uPA), PLAU (gene 5328)
Put plainly: BSK_KF3CT_uPA: BioMAP Diversity Plus: KF3CT Assay for urokinase plasminogen activator (uPA) Biomarker Activity (AID 2283075). As to conditions: primary human keratinocytes with fibroblasts; actives raise or lower the signal. The gist of the method:
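ELISA readout of uPA, analyzed for signal gain or loss relative to DMSO, from a human primary keratinocyte–foreskin fibroblast co-culture measured 24 h after chemical treatment.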

Read-out in assay [6]: E-selectin (Homo sapiens) (UniProt P16581)
Put plainly: BSK_LPS_Eselectin: BioMAP Diversity Plus: LPS Assay for Eselectin Biomarker Activity (AID 2283077). To be noted: primary human HUVEC with PBMC; actives raise or lower the signal. A digest of the protocol:
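Signal of E-selectin, detected by ELISA, served as the endpoint; cells were umbilical vein endothelium with PBMC, read 24 h after treatment. DMSO defined baseline, and both increases and decreases were fitted.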

Read-out in assay [7]: Interleukin-8 (IL8), CXCL8 (gene 3576)
Nature of the assay: BSK_LPS_IL8: BioMAP Diversity Plus: LPS Assay for Interleukin-8 (IL8) Biomarker Activity (AID 2283078). To be noted: primary human HUVEC with PBMC; actives raise or lower the signal. A digest of the protocol:
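Endothelial cells and PBMC from human donors are co-cultured, treated with chemicals and LPS, then assayed for IL-8 by ELISA after 24 h. Parallel SRB staining (0.1% SRB after 10% TCA fixation, 560 nm) flags cytotoxicity.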

The nature of assay [8]: BSK_LPS_SRB: Viability Assessment in the BioMAP Diversity Plus: LPS Assay (AID 2283079).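 Further: total protein by sulforhodamine B absorbance as a cytotoxicity measure; measured one day after compound addition; fitted in both directions against DMSO so loss or gain of signal counts.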 To be noted: primary human HUVEC with PBMC. The gist of the method: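 Overt cytotoxicity was gauged by sulforhodamine B total-protein staining in a primary human vascular endothelial and mononuclear cell co-culture 24 h post-dosing. Activity was fitted in both directions relative to DMSO.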

Read-out in assay [9]: Monocyte Chemoattractant Protein-1 (MCP1), CCL2 (gene 6347)
Nature of the assay: BSK_LPS_MCP1: BioMAP Diversity Plus: LPS Assay for Monocyte Chemoattractant Protein-1 (MCP1) Biomarker Activity (AID 2283081).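 On AC50: secreted MCP-1 protein quantified by ELISA in culture supernatant.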 To be noted: primary human HUVEC with PBMC; actives raise or lower the signal. A digest of the protocol:
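LPS-stimulated HUVEC/PBMC co-culture; chemical, 24 h; MCP-1 by ELISA; bidirectional fit vs DMSO; cytotoxicity via SRB (0.1% stain, 10% TCA fix, 560 nm) in parallel wells.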

Read-out in assay [10]: Tumor necrosis factor (Homo sapiens) (UniProt P01375)
Put plainly: BSK_LPS_TNFa: BioMAP Diversity Plus: LPS Assay for Tumour Necrosis Factor alpha (TNFa) Biomarker Activity (AID 2283085).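 On AC50: TNFa protein level quantified by ELISA in the co-culture.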 As to conditions: primary human HUVEC with PBMC; actives raise or lower the signal. A digest of the protocol: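 Read-out is ELISA of TNFa in primary human endothelial cell–PBMC co-cultures at 24 h after compound. Activity in either direction was fitted against DMSO.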

Read-out in another assay: CD38, CD38 (gene 952)
Put plainly: BSK_SAg_CD38: BioMAP Diversity Plus: SAg Assay for CD38 Biomarker Activity (AID 2283087). As to conditions: primary human HUVEC with PBMC; actives raise or lower the signal. The gist of the method: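 Human HUVEC plus PBMC co-culture stimulated with superantigen; CD38 measured by ELISA 24 h after chemical dosing. Fluorescence read-out, bidirectional fit against DMSO; cytotoxicity tracked in parallel by SRB and Alamar Blue.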

Read-out in the next assay: CD40, CD40 (gene 958)
Nature of the assay: BSK_SAg_CD40: BioMAP Diversity Plus: SAg Assay for CD40 Biomarker Activity (AID 2283088). As to conditions: primary human HUVEC with PBMC; actives raise or lower the signal. A digest of the protocol: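 Fluorescence ELISA read-out of CD40 from umbilical vein endothelium plus peripheral blood mononuclear cells, sampled 24 h after dosing. Values come from bidirectional curve fitting with DMSO as baseline.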

Read-out in the next assay: CD69, CD69 (gene 969)
Put plainly: BSK_SAg_CD69: BioMAP Diversity Plus: SAg Assay for CD69 Biomarker Activity (AID 2283089).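 On AC50: cell surface CD69 protein quantified by ELISA with fluorescence detection.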 As to conditions: primary human HUVEC with PBMC; actives raise or lower the signal. The gist of the method: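 Primary human vascular co-culture (umbilical vein endothelium with peripheral blood mononuclear cells) exposed to test chemical for 24 h. CD69 levels quantified by fluorescence ELISA; DMSO served as negative control for bidirectional fitting.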

The nature of assay [11]: BSK_LPS_PGE2: BioMAP Diversity Plus: LPS Assay for Prostaglandin E2 (PGE2) Biomarker Activity (AID 2283082). As to conditions: primary human HUVEC with PBMC; actives raise or lower the signal. The gist of the method: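 LPS-activated HUVEC/PBMC co-culture; cmpd dosed, 24 h; PGE2 by ELISA; bidirectional fit vs DMSO; SRB (0.1%, TCA-fixed, 560 nm) in parallel plates for overt cytotox.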

Read-out in assay [12]: Transforming growth factor beta 1 (TGFb1), TGFB1 (gene 7040)
Nature of the assay: BSK_KF3CT_TGFb1: BioMAP Diversity Plus: KF3CT Assay for Transforming growth factor beta 1 (TGFb1) Biomarker Activity (AID 2283072). To be noted: primary human keratinocytes with fibroblasts; actives raise or lower the signal. A digest of the protocol: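 Primary human skin cells (keratinocytes, foreskin fibroblasts) were co-cultured, exposed to test chemical and sampled at 24 h. TGF-b1 levels were measured by ELISA and fitted bidirectionally relative to DMSO.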

Read-out in assay [13]: Macrophage colony-stimulating factor (MCSF), CSF1 (gene 1435)
Nature of the assay: BSK_LPS_MCSF: BioMAP Diversity Plus: LPS Assay for Macrophage colony-stimulating factor (MCSF) Biomarker Activity (AID 2283083). To be noted: primary human HUVEC with PBMC; actives raise or lower the signal. The gist of the method:
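Compound is added to a human vascular primary co-culture of umbilical vein endothelium and blood mononuclear cells. After 24 h, M-CSF is quantified by ELISA. Signal changes are fitted in both directions against DMSO.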

Chain of E-selectin (Homo sapiens) (P16581 whole entry, looked up): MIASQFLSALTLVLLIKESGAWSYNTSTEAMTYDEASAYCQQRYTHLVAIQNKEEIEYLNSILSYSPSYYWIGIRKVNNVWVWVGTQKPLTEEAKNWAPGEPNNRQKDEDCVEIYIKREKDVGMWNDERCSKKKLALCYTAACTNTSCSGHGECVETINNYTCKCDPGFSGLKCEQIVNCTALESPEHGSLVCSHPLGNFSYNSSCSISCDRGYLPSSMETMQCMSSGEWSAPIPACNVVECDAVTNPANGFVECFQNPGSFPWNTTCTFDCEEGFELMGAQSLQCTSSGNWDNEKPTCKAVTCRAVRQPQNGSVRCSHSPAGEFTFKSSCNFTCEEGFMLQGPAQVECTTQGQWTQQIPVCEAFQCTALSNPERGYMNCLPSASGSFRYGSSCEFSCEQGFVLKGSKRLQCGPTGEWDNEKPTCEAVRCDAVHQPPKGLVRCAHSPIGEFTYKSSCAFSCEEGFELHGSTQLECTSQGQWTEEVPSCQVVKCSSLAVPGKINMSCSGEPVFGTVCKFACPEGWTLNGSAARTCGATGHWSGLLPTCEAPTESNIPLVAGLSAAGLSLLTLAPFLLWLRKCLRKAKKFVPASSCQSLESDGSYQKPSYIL
Chain of Tumor necrosis factor (Homo sapiens) (P01375 whole entry, looked up): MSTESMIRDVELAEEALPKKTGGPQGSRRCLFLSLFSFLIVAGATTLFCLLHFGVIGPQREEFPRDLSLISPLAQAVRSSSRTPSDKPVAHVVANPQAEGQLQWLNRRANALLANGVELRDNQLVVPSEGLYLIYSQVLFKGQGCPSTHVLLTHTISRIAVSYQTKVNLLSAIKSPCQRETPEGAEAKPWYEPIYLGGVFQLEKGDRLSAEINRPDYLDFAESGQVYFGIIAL

Take `CCn1cc(C(=O)O)c(=O)c2ccc(C)nc21`: the result in [1], in [2], in assay [3], in assay [4], in assay [5] and in assay [6] was inactive. In addition, the outcome in assay [7] is “inactive”; in assay [8], “inactive”; in [9], “inactive”; in assay [10], “inactive”; with CD38, CD38 (gene 952) it was “inactive”; in the assay with CD40, CD40 (gene 958), “inactive”. In addition, the result in the assay with CD69, CD69 (gene 969) was inactive.
One may read the AC50 as the concentration giving half of the maximal activity seen. `CCCCN(CCO)CCO`: the outcome in [1], in assay [2], in [3], in assay [4], in [5] and in assay [6] was inactive. Further, the outcome was “inactive” in assay [7]; “inactive” in assay [8]; “inactive” in [9]; “inactive” in [10]; “inactive” with CD38, CD38 (gene 952); “inactive” in the assay with CD40, CD40 (gene 958). The result with CD69, CD69 (gene 969) was inactive. Further, the AC50 in assay [5] is 14.9 µM (active).
With `C=C(F)C(=O)OC(C(F)(F)F)C(F)(F)F`, the result in assay [1], in assay [2], in [3], in [4], in assay [5] and in [6] was inactive. The outcome in assay [7] is “inactive”; in assay [8], “inactive”; in assay [9] it was “inactive”; in assay [11], “inactive”; in assay [10], “inactive”; in the assay with CD38, CD38 (gene 952), “inactive”. In addition, the outcome with CD40, CD40 (gene 958) was “inactive”; with CD69, CD69 (gene 969), “inactive”.
In the case of `CC(C)CCCC(C)(C)O`, the outcome in assay [1], in [2], in assay [3], in assay [4], in [5] and in assay [6] was inactive. Moreover, the outcome was “inactive” in assay [7]; “inactive” in assay [8]; “inactive” in assay [9]; “inactive” in assay [11]; “inactive” in [10]; “inactive” with CD38, CD38 (gene 952). Moreover, the outcome with CD40, CD40 (gene 958) is “inactive”; with CD69, CD69 (gene 969), “inactive”.
As for `CC/C(=C(\c1ccccc1)c1ccc(OCCN(C)C)cc1)c1ccccc1`, the AC50 in assay [1] is 8.27 µM (active) and 11.2 µM (active); in [2] it was 7.86 µM (active) and 9.54 µM (active); in [12], 8.7 µM (active) and 6.05 µM (active); in [3] it was 5.98 µM (active) and 7.88 µM (active); in assay [4], 7.84 µM (active) and 8.19 µM (active); in assay [5], 9.92 µM (active) and 9.67 µM (active). Moreover, the AC50 is 28.3 µM (active) and 14.3 µM (active) in [6]; 26.5 µM (active) and 10.8 µM (active) in [7]; 9.77 µM (active) and 10.4 µM (active) in assay [8]; 28.3 µM (active) and 12.4 µM (active) in assay [9]; 28.6 µM (active) and 17.4 µM (active) in [10]; 8.87 µM (active) and 7.95 µM (active) in the assay with CD38, CD38 (gene 952). Also, the AC50 is 9.12 µM (active) and 6.03 µM (active) with CD40, CD40 (gene 958); 8.89 µM (active) and 8.09 µM (active) with CD69, CD69 (gene 969).
Consider `CC(=O)c1ccc(C)cc1`, for which the outcome in assay [1], in [2], in assay [3], in assay [4], in assay [5] and in [6] was inactive. Also, the outcome in assay [7] is “inactive”; in assay [8] it was “inactive”; in [9], “inactive”; in [13], “inactive”; in [10], “inactive”; with CD38, CD38 (gene 952), “inactive”. Further, the outcome with CD40, CD40 (gene 958) was “inactive”; in the assay with CD69, CD69 (gene 969), “inactive”.

Source of the values: PubChem BioAssay (EPA / NIEHS).
